Reference: PubChem BioAssay (NCATS)
Records with an inconclusive call do not appear. Calls of active or inactive are those of the source. Unless noted, calls follow the shape of the dose curve; as a rule, active = well fitted curve in the direction sought with a large enough effect; inconclusive = small, poorly fitted or top-dose-only effect, or another doubt; inactive = no such curve, though single readings can be large; an effect the other way counts as inactive or inconclusive.

Experiments:
[1] = target: Estrogen receptor (Homo sapiens) (UniProt P03372); experiment: qHTS assay for small molecule antagonists of estrogen receptor alpha signaling (AID 588513; active = well fitted curve in the direction sought with a large enough effect in the signal ratio, with a control signal flat, not every such curve was filed as active; the % refers to the signal ratio; also: % is scaled to controls: 0 for no effect and ±100 for the full control effect); conditions: ER-alpha-UAS-bla HEK293, beta-lactamase ratio, antagonist mode; series mostly up to 76.9 µM
Estrogen receptor (Homo sapiens), sequence (P03372 whole entry, looked up): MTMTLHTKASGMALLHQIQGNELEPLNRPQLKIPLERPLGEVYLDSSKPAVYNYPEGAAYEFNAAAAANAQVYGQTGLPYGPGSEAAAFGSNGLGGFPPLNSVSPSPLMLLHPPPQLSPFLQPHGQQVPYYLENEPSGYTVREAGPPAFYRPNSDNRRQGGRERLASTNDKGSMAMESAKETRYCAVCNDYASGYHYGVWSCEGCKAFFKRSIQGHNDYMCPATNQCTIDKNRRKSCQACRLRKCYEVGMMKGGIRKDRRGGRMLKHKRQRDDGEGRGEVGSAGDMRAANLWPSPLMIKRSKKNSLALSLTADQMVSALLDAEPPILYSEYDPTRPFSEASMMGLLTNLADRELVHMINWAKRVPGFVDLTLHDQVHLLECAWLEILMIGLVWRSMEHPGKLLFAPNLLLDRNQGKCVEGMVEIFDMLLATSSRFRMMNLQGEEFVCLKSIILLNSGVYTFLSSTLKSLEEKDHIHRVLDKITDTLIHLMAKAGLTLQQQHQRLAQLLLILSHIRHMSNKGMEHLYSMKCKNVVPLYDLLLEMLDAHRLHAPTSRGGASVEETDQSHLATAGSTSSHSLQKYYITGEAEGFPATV
In short: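 Fluorescence from CCF4 substrate after 2 h at room temperature gave reporter activity; cells had been exposed to compound and 0.5nM 17-beta-estradiol for 18 h at 37 C. Hill-equation fitting yielded IC50 and maximal response.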

[2] = target: Peroxisome proliferator-activated receptor gamma (Homo sapiens) (UniProt P37231); experiment: qHTS assay for small molecule antagonists of peroxisome proliferator-activated receptor gamma signaling (AID 588537; active = well fitted inhibition curve with a large enough effect in the signal ratio, with a control signal flat, not every such curve was filed as active; the % refers to the signal ratio;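 also: reporter cells co-stimulated with 50 nM rosiglitazone agonist during compound treatment; % of control where 0% means no effect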); conditions: HEK293 PPARg-UAS-bla, beta-lactamase ratio, antagonist mode; series mostly up to 76.8 µM
Peroxisome proliferator-activated receptor gamma (Homo sapiens), sequence (P37231 whole entry, looked up): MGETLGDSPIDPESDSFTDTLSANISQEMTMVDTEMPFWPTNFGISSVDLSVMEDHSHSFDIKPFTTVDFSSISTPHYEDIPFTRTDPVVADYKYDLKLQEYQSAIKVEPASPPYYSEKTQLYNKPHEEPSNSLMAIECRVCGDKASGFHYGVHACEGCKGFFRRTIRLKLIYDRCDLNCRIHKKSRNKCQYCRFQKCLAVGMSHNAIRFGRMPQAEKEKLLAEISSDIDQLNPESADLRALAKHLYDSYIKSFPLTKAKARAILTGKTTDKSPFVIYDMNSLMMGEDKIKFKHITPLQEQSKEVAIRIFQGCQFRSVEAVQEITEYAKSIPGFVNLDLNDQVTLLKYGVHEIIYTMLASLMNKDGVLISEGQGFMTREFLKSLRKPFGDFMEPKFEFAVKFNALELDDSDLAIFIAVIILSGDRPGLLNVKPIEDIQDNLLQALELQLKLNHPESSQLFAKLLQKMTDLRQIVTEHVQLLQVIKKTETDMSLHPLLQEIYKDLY
In short: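 HEK293 cells, PPAR-gamma-UAS-bla, 3000/well. Pre-incubation 6-6.5 h, 37 C. Compound titration with rosiglitazone 50 nM final, 16 h. CCF4 dye, 2 h RT, dual-emission fluorescence.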

[3] = qHTS assay for small molecule agonists of retinoid X receptor alpha signaling (AID 588544; calls by dose curve;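 as to activation: 0% = DMSO basal wells and 100% = reference agonist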); conditions: HEK293T RXRa-UAS-bla, beta-lactamase reporter, 18 h; 530 nm emission
[4] = target: Retinoic acid receptor RXR-alpha (Homo sapiens) (UniProt P19793); experiment: as above; conditions: HEK293T RXRa-UAS-bla, beta-lactamase reporter, 18 h; series mostly up to 76.7 µM
Retinoic acid receptor RXR-alpha (Homo sapiens), sequence (P19793 whole entry, looked up): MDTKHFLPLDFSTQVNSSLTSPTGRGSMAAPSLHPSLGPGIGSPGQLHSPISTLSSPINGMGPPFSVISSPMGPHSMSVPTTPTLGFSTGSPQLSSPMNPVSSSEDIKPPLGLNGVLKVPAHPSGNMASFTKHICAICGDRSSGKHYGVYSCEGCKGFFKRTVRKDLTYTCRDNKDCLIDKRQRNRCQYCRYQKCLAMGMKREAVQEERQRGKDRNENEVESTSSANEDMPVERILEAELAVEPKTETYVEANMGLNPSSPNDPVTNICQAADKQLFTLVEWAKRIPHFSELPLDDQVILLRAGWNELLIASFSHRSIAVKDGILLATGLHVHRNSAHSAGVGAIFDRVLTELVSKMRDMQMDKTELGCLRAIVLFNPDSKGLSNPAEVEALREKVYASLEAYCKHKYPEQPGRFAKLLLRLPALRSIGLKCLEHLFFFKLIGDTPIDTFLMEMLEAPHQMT

[5] = target: Thyroid hormone receptor beta (Homo sapiens) (UniProt P10828); experiment: qHTS assay for small molecule agonists of thyroid hormone receptor beta signaling (AID 588545; calls by dose curve;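 also: 0% = DMSO only and 100% = 10 nM T3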); conditions: TR-UAS-bla GripTite HEK 293, beta-lactamase ratio, agonist mode, 18 h; series mostly up to 76.7 µM
Thyroid hormone receptor beta (Homo sapiens), sequence (P10828 whole entry, looked up): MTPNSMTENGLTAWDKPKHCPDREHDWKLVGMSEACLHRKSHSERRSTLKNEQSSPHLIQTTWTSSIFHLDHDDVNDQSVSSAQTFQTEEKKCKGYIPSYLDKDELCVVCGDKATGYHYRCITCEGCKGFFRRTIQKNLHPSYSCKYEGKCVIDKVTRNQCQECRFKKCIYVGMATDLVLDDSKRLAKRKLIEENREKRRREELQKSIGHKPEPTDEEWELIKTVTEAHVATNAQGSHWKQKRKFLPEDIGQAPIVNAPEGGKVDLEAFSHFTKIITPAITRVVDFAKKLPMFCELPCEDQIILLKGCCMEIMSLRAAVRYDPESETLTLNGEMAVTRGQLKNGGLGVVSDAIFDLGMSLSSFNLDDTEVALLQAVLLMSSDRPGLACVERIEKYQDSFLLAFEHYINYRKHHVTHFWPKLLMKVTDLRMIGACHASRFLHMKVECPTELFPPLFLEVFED
In short: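 Efficacy and EC50 values derive from Hill fits of qHTS titration data, normalized to 10 nM T3 and DMSO-only wells. HEK 293 reporter cells were stimulated for 18 hrs at 37 C, with beta-lactamase activity measured by CCF4 fluorescence.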

[6] = qHTS assay for small molecule antagonists of retinoid X receptor alpha signaling (AID 588546; active = well fitted inhibition curve with a large enough effect in the signal ratio, with a control signal flat, not every such curve was filed as active; the % refers to the signal ratio; also: potency is read from the fitted curve at half-maximal effect;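 as to max response: cells stimulated with 9-cis-retinoic acid as agonist; % is scaled to controls: 0 for no effect and ±100 for the full control effect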); conditions: HEK293T RXRa-UAS-bla, beta-lactamase ratio, antagonist mode; measured here: W530 green channel, cytotoxicity proxy
In short: (§1)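 Beta-lactamase reporter inhibition, read as CCF4 fluorescence ratio (ex 405, em 460/530 nm) after 2 h at RT. HEK293T UAS-bla cells, 2500/well, were stimulated with 9-cis-RA at 500 or 100 nM final alongside test compound for 18 h at 37 C.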

[7] = target: Retinoic acid receptor RXR-alpha (Homo sapiens) (UniProt P19793); experiment: as above; conditions: HEK293T RXRa-UAS-bla, beta-lactamase ratio, antagonist mode
In short: as §1

[8] = target: Thyroid hormone receptor beta (Homo sapiens) (UniProt P10828); experiment: qHTS assay for small molecule antagonists of thyroid hormone receptor beta signaling (AID 588547; active = well fitted inhibition curve with a large enough effect in the signal ratio, with a control signal flat, not every such curve was filed as active; the % refers to the signal ratio;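 also: cells stimulated with 0.4 nM T3 agonist during compound exposure; % is scaled to controls: 0 for no effect and ±100 for the full control effect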); conditions: TR-UAS-bla HEK293, beta-lactamase ratio, antagonist mode, 18 h
In short: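 TR-UAS-bla GripTite HEK293 cells in 2% charcoal/dextran FBS medium were preincubated 4 h at 37 C, given compound (0.59 nM to 92 uM) plus 0.4 nM T3 (final) for 18 h, then CCF4 for 2 h at RT; Hill fit gave IC50.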

[9] = target: Peroxisome proliferator-activated receptor alpha (Homo sapiens) (UniProt Q07869); experiment: qHTS assay for small molecule agonists of the peroxisome proliferator-activated receptor alpha (PPARalpha) signaling pathway (AID 651778); conditions: PathHunter PPARalpha complementation, chemiluminescence, 6 h; max response: stronger effect = higher value; also: % of control where 0% means no effect
Peroxisome proliferator-activated receptor alpha (Homo sapiens), sequence (Q07869 whole entry, looked up): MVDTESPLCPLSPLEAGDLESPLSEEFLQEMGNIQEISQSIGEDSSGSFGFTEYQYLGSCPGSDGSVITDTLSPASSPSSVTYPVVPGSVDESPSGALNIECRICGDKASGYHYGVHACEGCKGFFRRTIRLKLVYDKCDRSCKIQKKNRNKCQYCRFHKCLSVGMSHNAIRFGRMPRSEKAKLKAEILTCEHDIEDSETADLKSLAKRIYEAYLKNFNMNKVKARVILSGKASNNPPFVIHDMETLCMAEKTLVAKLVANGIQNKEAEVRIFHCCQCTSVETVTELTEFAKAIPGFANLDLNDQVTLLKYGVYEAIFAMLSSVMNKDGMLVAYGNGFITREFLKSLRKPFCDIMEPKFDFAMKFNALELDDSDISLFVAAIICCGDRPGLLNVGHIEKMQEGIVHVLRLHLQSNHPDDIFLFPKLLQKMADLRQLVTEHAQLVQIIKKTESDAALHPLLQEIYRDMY
In short: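 Cells plated at 2,000/well and held overnight at 37 C, 5% CO2, then compound added by pin tool for 6 hr; after PathHunter detection reagent and 60 min at room temperature, chemiluminescence from enzyme complementation was read.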

[10] = qHTS assay for cell viability of HEK293 cells (AID 743288); conditions: ATP luminescence (CellTiter-Glo), 18 h; max response: stronger effect = lower value; also: % is scaled to controls: 0 for no effect and ±100 for the full control effect; nearly all actives have a fitted effect of over 50% in size
In short: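 Viable-cell counts were inferred from luciferase-based ATP content in HEK293 cells seeded at 2,000/well, pre-incubated ≥5 h, then dosed with DMSO-solubilised compounds for 18 h at 37 C.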

[11] = qHTS assay for cell viability of the p53RE-bla HCT-116 cell line (AID 743292); conditions: p53RE-bla HCT-116 viability, ATP luminescence, 16 h; series mostly up to 95 µM; also: % is scaled to controls: 0 for no effect and ±100 for the full control effect; nearly all actives have a fitted effect of over 55% in size
In short: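 CellSensor p53RE-bla HCT-116 cells (4,000/well) pre-incubated 5 h at 37 C, then exposed to compounds in DMSO for 16 h at 37 C. Viability read as ATP content by CellTiter-Glo luminescence after 30 min at room temperature.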

[12] = target: Peroxisome proliferator-activated receptor gamma (Homo sapiens) (UniProt P37231); experiment: qHTS assay for small molecule agonists of peroxisome proliferator-activated receptor gamma signaling (AID 588536; active = well fitted curve in the direction sought with a large enough effect in the signal ratio, with a control signal flat, not every such curve was filed as active; the % refers to the signal ratio;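 also: 0% = DMSO basal wells and 100% = rosiglitazone at 2 µM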); conditions: HEK293 PPARg-UAS-bla, beta-lactamase ratio, 16 h, percent of rosiglitazone response, DMSO as zero; series mostly up to 76.7 µM
In short: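 Using GeneBLAzer HEK293 cells, response was quantified by CCF4 fluorescence and normalized between basal DMSO (0%) and rosiglitazone 2 uM (100%); curves yielded half-maximal stimulation concentration and efficacy.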

[13] = qHTS assay for small molecule activators of the p53 signaling pathway (AID 651743; active = well fitted activation curve with a large enough effect in the signal ratio, not every such curve was filed as active; the % refers to the signal ratio; also: % of control where 0% means no effect); conditions: HCT-116 p53RE-bla, beta-lactamase FRET ratio, 16 h; activation: stronger effect = higher value
In short: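 Here HCT-116 cells with an integrated p53-responsive beta-lactamase gene were incubated with compounds (16 hours, 37 C) after a 5-hour plating period; beta-lactamase activity was detected as fluorescence intensity via B/G FRET substrate.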

[14] = qHTS assay for small molecule activators of the nuclear factor-kappa B (NF-kB) signaling pathway (AID 651749; active = well fitted activation curve with a large enough effect in the signal ratio; the % refers to the signal ratio; also: % of control where 0% means no effect); conditions: NF-kB-bla ME-180 cells, beta-lactamase FRET ratio, 16 h; activation: stronger effect = higher value
In short: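 Beta-lactamase reporter expression, controlled by NF-kB response elements in ME-180 cells, was quantified fluorometrically via FRET disruption; cells at 2,000/well had been incubated with 23 nL test compound for 16 hr.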

[15] = qHTS assay for environmental chemicals that activate the Aryl hydrocarbon Receptor (AhR) signaling pathway (AID 651777); conditions: 1A2-DRE human hepatoma cells, luciferase, 24 h; activation: stronger effect = higher value; also: % of control where 0% means no effect; nearly all actives have a fitted effect of over 15% in size
In short: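 Human hepatoma 1A2-DRE cells stably carrying a DRE/CYP1A2 promoter–luciferase reporter, 1,200 cells/well, exposed to compound 24 hr at 37 C. Luciferase read by One-Glo luminescence after 30 min at room temperature; increased signal marks AhR activation.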

[16] = qHTS assay for small molecule agonists of the antioxidant response element (ARE) signaling pathway measured by Nrf2-dependant transcriptional activity (AID 720636; active = well fitted curve in the direction sought with a large enough effect in the repeat runs; an effect the other way counts as inactive or inconclusive; also: % of control where 0% means no effect); conditions: ARE-luc HepG2, Nrf2 luciferase reporter, 16 h; series mostly up to 92.4 µM
In short: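 ARE-luc HepG2 cells carrying an Nrf2-responsive luciferase reporter, in medium with 1% dialyzed FBS, exposed to compound for 16 hr at 37 C, 5% CO2. Luminescence read 30 min after ONE-Glo addition.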

[17] = qHTS assay for small molecule agonists of the antioxidant response element (ARE) signaling pathway measured by Nrf2-dependant transcriptional activity - cell viability counter screen (AID 720653; active = well fitted curve in the direction sought with a large enough effect in the repeat runs; an effect the other way counts as inactive or inconclusive; also: % is scaled to controls: 0 for no effect and ±100 for the full control effect); conditions: ARE-bla HepG2 viability, CellTiter-Glo ATP luminescence, 16 h; max response: stronger effect = lower value
In short: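 ARE-bla HepG2 cells (2,000/well) rested 5 hrs at 37C/5% CO2, then exposed to compounds in DMSO for 16 hrs. Viability was read in the same wells as intracellular ATP by luminescence, 30 min at room temperature after reagent addition.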

[18] = target: Nuclear receptor subfamily 1 group I member 2 (Rattus norvegicus) (UniProt Q9R1A7); experiment: qHTS assay for small molecule activators of the rat pregnane X receptor (rPXR) signaling pathway (AID 651751; call rule not given here; also: 0% is about no effect); conditions: rPXR reporter cells, luciferase (One-Glo), 24 h
Nuclear receptor subfamily 1 group I member 2 (Rattus norvegicus), sequence (Q9R1A7 whole entry, looked up): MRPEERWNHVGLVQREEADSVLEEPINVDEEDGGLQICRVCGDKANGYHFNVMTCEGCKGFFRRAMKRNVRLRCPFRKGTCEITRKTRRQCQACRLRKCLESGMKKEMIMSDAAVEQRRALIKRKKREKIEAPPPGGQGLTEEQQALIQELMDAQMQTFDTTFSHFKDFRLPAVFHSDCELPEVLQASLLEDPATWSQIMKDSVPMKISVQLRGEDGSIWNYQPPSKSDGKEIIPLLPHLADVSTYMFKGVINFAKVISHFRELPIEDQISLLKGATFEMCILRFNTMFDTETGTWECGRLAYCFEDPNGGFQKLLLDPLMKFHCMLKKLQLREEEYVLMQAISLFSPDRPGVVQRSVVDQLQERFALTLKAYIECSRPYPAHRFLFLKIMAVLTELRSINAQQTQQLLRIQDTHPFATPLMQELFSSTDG

[19] = qHTS assay for small molecule activators of the human pregnane X receptor (PXR) signaling pathway (AID 720659; call rule not given here; also: 0% is about no effect); conditions: DPX-2 HepG2 CYP3A4-luciferase, 24 h; series mostly up to 92.3 µM
[20] = target: Vitamin D3 receptor (Homo sapiens) (UniProt P11473); experiment: qHTS assay for small molecule agonists of vitamin D receptor signaling (AID 588543; calls by dose curve;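 also: 0% = DMSO basal and 100% = reference agonist control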); conditions: HEK293T VDR-UAS-bla, beta-lactamase ratio, 16 h; series mostly up to 76.8 µM
Vitamin D3 receptor (Homo sapiens), sequence (P11473 whole entry, looked up): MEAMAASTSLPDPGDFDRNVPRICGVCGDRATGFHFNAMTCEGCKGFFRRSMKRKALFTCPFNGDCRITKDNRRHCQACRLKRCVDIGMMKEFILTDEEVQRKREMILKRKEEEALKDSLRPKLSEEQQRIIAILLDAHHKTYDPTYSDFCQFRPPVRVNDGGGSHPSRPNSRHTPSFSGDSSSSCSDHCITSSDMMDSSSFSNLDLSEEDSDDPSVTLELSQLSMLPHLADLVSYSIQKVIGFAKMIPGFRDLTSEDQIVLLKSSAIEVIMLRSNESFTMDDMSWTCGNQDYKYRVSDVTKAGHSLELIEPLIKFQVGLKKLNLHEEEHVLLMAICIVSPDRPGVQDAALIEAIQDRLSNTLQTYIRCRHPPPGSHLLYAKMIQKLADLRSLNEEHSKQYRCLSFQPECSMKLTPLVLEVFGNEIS
In short: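 Reporter cells (HEK293T, VDR-UAS-bla) were seeded in medium with 2% charcoal-stripped serum and incubated 5 h, then compounds in concentration series were added for 16 h at 37 °C. Stimulation was scaled between DMSO basal and 50 nM 1α,25-dihydroxyvitamin D3.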

c1ccc2cc3c(ccc4ccccc43)cc2c1
inactive: Potency [1] | Potency [2] | Potency [4] | Potency [5] | max response [7] -3.27% | activity change % (negative = inhibition) [8] -17.7% | max response [9] -0.566% | max response [10] -8% | Potency [11]
-11.9%: max response [6]
4.49%: max response [3]

CCCCCCCCCC[N+](C)(C)Cc1ccccc1
inactive: outcome [12] | Potency [2] | Potency [5] | activation [13] 6.02% | activation [14] 4.29% | activation [15] 0.379% | max response [9] 7.43% | Potency [16] | max response [17] -23% | max response [10] -27.5% | max response [18] -4.11% | outcome [19]
active: Potency [7] 35.5 µM
16%: max response [6]

CC(=O)CC(=O)Nc1ccc(C)cc1C
inactive: outcome [12] | Potency [2] | Potency [5] | activation [13] -5.45% | activation [14] 0.179% | activation [15] 0.555% | max response [9] -1.32% | Potency [16] | max response [10] -7.21% | Potency [11] | max response [18] -1.86% | outcome [19]

C=C[Si](C)(C)O[Si](C)(C)C=C
inactive: outcome [12] | Potency [2] | outcome [20] | Potency [4] | Potency [5] | max response [7] -0.957% | activity change % (negative = inhibition) [8] 3.28% | activation [13] -3.83% | activation [14] -0.794% | activation [15] -1.78% | max response [9] -1.71% | Potency [16] | max response [17] -2.71% | max response [10] -5.1% | Potency [11] | max response [18] 0.719% | outcome [19]
-11.2%: max response [6]
11.5%: max response [3]

CSc1ccc(Cl)cc1
inactive: outcome [12] | Potency [2] | outcome [20] | Potency [4] | Potency [5] | max response [7] -2.56% | activation [14] -1.66% | activation [15] -3.53% | max response [9] -0.0243% | Potency [16] | max response [17] -9.05% | max response [10] -19.5% | Potency [11] | max response [18] -1.44% | outcome [19]
18.6%: max response [6]
8.86%: max response [3]

CCCCC/C=C\C/C=C\CCCCCCCC(=O)OC
-7.14%: max response [3]
inactive: outcome [12] | Potency [2] | Potency [4] | Potency [5] | max response [7] -5.56% | activity change % (negative = inhibition) [8] -14.4% | activation [13] -2.82% | activation [14] -0.453% | activation [15] 1.77% | max response [9] -0.289% | Potency [16] | max response [17] -4.45% | max response [10] -12.5% | Potency [11] | max response [18] -0.654% | outcome [19]
7.06%: max response [6]

CO[Si](OC)(OC)c1ccccc1
-13.7%: max response [3]
inactive: outcome [12] | Potency [2] | outcome [20] | Potency [4] | Potency [5] | max response [7] -6.99% | activation [13] -3.17% | activation [14] 0.204% | activation [15] 1.89% | max response [9] -1.36% | Potency [16] | max response [17] -0.0462% | max response [10] -0.551% | Potency [11] | max response [18] -6.78% | outcome [19]
-3.5%: max response [6]

CC/C=C/CCCCCCCCCCOC(C)=O
-22.5%: max response [3]
inactive: outcome [12] | Potency [2] | outcome [20] | Potency [4] | Potency [5] | activity change % (negative = inhibition) [8] 4.15% | activation [15] -0.59% | max response [9] -1.44% | Potency [16] | max response [17] -0.636% | max response [10] -7.88% | Potency [11] | max response [18] 3.81% | outcome [19]
